Only some compounds are listed: those with a hit (about 11% of all), similar ones and a draw of the others.
ALOX15 inhib: 15-hLO (ALOX15) enzyme inhibition. P16050. purified 15hLO-1, xylenol orange hydroperoxide absorbance. Potency, µM (titrated, usually from 57.1 µM), hits mostly inhibitors. actives 1.4% (n = 74,000). AID 887; also: nearly all actives have a fitted effect of over 55% in size
Target sequence (P16050 whole entry, looked up): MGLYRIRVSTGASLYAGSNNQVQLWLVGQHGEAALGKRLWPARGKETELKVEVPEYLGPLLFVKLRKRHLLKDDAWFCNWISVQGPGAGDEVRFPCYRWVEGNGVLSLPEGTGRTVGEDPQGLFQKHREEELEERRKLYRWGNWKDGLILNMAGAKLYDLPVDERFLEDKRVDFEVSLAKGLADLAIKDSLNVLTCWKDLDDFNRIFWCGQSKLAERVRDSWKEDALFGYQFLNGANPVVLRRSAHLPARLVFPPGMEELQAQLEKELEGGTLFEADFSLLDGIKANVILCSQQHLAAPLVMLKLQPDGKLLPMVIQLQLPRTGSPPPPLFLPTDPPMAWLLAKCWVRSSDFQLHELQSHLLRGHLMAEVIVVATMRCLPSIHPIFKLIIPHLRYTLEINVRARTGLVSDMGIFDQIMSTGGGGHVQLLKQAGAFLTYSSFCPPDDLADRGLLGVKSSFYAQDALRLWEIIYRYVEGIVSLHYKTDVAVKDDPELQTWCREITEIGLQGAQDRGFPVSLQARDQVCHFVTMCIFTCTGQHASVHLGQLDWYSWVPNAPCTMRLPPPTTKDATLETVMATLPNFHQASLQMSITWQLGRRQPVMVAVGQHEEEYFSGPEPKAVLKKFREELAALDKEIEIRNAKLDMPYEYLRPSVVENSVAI
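Purified human 15hLO-1 (40 nM final) in 25 mM Hepes pH 7.5, 0.01% Triton X-100 was preincubated with compound 15 min at room temperature, then reacted 6 min with 50 uM arachidonic acid; hydroperoxide detected by Fe-XO, 573/405 nm absorbance ratio.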
ERK AVP inh: inhibitors of vasopressin-stimulated ERK signaling pathway | HEK293-V1b, vasopressin-stimulated pERK AlphaScreen | Potency, µM (series often up to 57.5 µM), most hits filed as inhibitors | actives 0.99% (n = 72,000); also: nearly all actives have a fitted effect of over 55% in size
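qHTS, compounds titrated on V1b-expressing HEK293 cells. Preincubation 30 min at 37C, vasopressin 25 nM for 5 min, lysis 10 min, bead incubation 5 hr at room temperature.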
HSD17B inh: blocks hydroxysteroid 17-beta dehydrogenase activity. AID 893. recombinant HSD17B10, NADH fluorescence kinetic. actives 7.6% (n = 75,000). Potency, µM (series often up to 57.1 µM), most hits filed as inhibitors. Q99714;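 also: the protocol describes HADH2 (HSD17B10) and not the HSD17B4 of the title; nearly all actives have a fitted effect of over 70% in size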
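Activity followed as NADH fluorescence increase (ex 360, em 450 nm) every 30 seconds for 4 min, using final 90 uM beta-hydroxybutyryl CoA and 1 mM NAD+. Recombinant His-tagged enzyme, 20 nM, pH 9.0 Tris buffer, 15 min compound preincubation.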
HADH2 inh: inhibitors of human HADH2 dehydrogenase | actives 3.4% (n = 73,000) | recombinant HADH2, NADH fluorescence, beta-hydroxybutyryl-CoA | Potency, µM (highest dose often 57.1 µM), hits mostly inhibitors; also: nearly all actives have a fitted effect of over 60% in size
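Read-out: 360 nm excitation, 450 nm emission, kinetic over 4 min. Conditions: His-tagged human HADH2 20 nM, pH 9.0 Tris with Tween-20, 1 mM NAD+, 90 uM beta-hydroxybutyryl-CoA.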
FLuc inh: inhibitors of firefly luciferase | P08659 | purified firefly luciferase, luminescence, 8 min | Potency, µM (doses to about 57.1 µM), hits mostly inhibitors | actives 2.2% (n = 72,000); also: nearly all actives have a fitted effect of over 40% in size
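Inhibition of light generation by firefly luciferase from ATP and luciferin was profiled with concentration-response curves per sample, ATP held at 10 uM within the enzyme's linear range. Plates were read by luminescence after an 8-minute ambient incubation.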
PK Bst: modulators of Bacillus stearothermophilus pyruvate kinase | Potency, µM | actives 1.2% (n = 51,000) | purified pyruvate kinase, luminescence ATP production; ribose 5-phosphate activator present at AC10; in the data active = potency below about 11 µM; inconclusive = mostly about 12 µM to 25 µM;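 the screen sought inhibitors and activators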
Hits are given with their value; i = inactive; ? = inconclusive; nt = not tested or not shown; [ ] = dose if it differs, or a comment. Unless noted, calls follow the shape of the dose curve; as a rule, active = well fitted curve in the direction sought with a large enough effect; inconclusive = small, poorly fitted or top-dose-only effect, or another doubt; inactive = no such curve, though single readings can be large; an effect the other way counts as inactive or inconclusive.

SMILES	ALOX15 inhib	ERK AVP inh	HSD17B inh	HADH2 inh	FLuc inh	PK Bst
CN1CCN(c2ncc3nc(-c4ccc(F)cc4)c(=O)n(C4CC4)c3n2)CC1	i	i	20µM	i	i[11.4 µM]	nt
CC(=O)Nc1ccc(NC(=O)c2cc(C)nn2-c2ccccc2)cc1	i	i	i	i	i	i
Cc1ccc2[nH]c(=O)c3cc(C(=O)NCCN4CCN(C)CC4)sc3c2c1	i	i	25µM	i	i	nt
CS(=O)(=O)Nc1cccc(-c2nccc(NCc3cccs3)n2)c1	?	i	i	i	i[2.29 µM]	nt
O=C(CSc1nnnn1Cc1ccccc1)Nc1ccc2c(c1)OCCO2	i	i	i	i	i	i
CCN1CCCC1Cn1c(-c2ccccc2)nc2c(NCc3ccccc3)nc(C)nc21 (configuration not stated)	i	i	?	?	nt	nt
OC1(c2cccc(C(F)(F)F)c2)CCN(c2ncnc3c2[nH]c2ccc(F)cc23)CC1	i	25.1µM	15.8µM	i	i	nt
CCc1ccc(NC(=O)Nc2cccs2)cc1	25µM	i	?	?	4µM	4.8
COc1cccc(Cn2c(=O)c(-c3ccccc3)nc3cncnc32)c1	i	i	i	i	i[11.4 µM]	nt
CC(=O)[C@H]1CC[C@@H]2[C@H]3CC=C4C[C@@H](O)CC[C@]4(C)[C@H]3CC[C@]12C	i	i	i	i	i	nt
OCC(CO)(CBr)CBr	i	i	i	i	nt	nt
CC(C)=CCC/C(C)=C/CO/N=C1/[C@H]2O[C@@H]2[C@@H](O)[C@H]2[C@H]1CCn1c(=O)n(C)c(=O)n12	i[11.4 µM]	i[11.5 µM]	i[11.4 µM]	i[11.4 µM]	i[11.4 µM]	nt
c1cncc(-c2nccc(NCc3cccs3)n2)c1	?	31.6µM	i	?	i[2.29 µM]	nt
COc1ccc(Nc2nc(OC)nc(N3CCN(c4ccc(OC)cc4)CC3)n2)cc1	i	?	i	i	i	nt
Cc1ccc(-n2c(=O)c(C#N)cc3c(=O)n4ccccc4nc32)cc1	i	i	3.16µM	i	i	i
CCCCNC(=O)c1cc2c(=O)n3cccc(C)c3nc2n(CCN2CCOCC2)c1=N	i	i	20µM	i	i	i
COc1ccc(-c2cc(C(=O)NCc3cccs3)no2)cc1OC	i	i	?	i	i	nt
N#Cc1nc(-c2ccco2)oc1NCCCN1CCOCC1	i	i	25.1µM	31.6µM	i	i
c1ccc2nc3[nH]cnc3nc2c1	i	i	32µM	?	i	nt
Cn1c(=O)c(-c2cccs2)nc2cnc(Oc3ccccc3)nc21	i	i	25µM	i	i[11.4 µM]	nt
CCc1nc(N)c(C#N)c(-c2ccccc2OC)c1C	i	i	25µM	i	i	i
CC(=O)CCc1c(C)[nH]c2ccc(NC(C)=O)cc2c1=O	?	i	31.6µM	i	i	nt
CCCNC(=O)c1ccccc1NS(=O)(=O)c1ccc(OC)c(OC)c1	i	i	?	?	i	i
O=C1C=C(NCCO)C(=O)c2cnccc21	i	i	i	i	nt	nt
O=C(NC1CCCCC1)N1CCN(C2CCCCC2)CC1	i	i	12.6µM	i	i	nt
SMILES	ALOX15 inhib	ERK AVP inh	HSD17B inh	HADH2 inh	FLuc inh	PK Bst
O=C(O)C(Cc1cccs1)C(=O)O	i[11.4 µM]	i[11.5 µM]	i[11.4 µM]	i[11.4 µM]	i[11.4 µM]	nt
O=C(CSc1nnc(-c2cccs2)o1)N1CCc2ccccc21	i	i	25µM	?	i	i
O=C1N/C(=C\c2ccccc2)c2ccccc21	i	?	?	i	i	5.6
CN(C)CC(C)(C)CNC(=O)c1ccc(-n2c(=O)c(=O)[nH]c3ccccc32)cc1	i	nt	i	i	nt	nt
O=S(=O)(Nc1ccc(-c2cn3ccsc3n2)cc1)c1ccc2c(c1)OCCO2	i	i	i	i	i	i
NC(=O)N/N=C1\CC[C@H](O)C[C@@H]1CC(=O)O	i[11.4 µM]	i[11.5 µM]	i[11.4 µM]	i[11.4 µM]	i[11.4 µM]	nt
N#CCCn1c2ccccc2c2nc3ccccc3nc21	i	?	?	i	i	nt
Cc1ccc(-c2[nH]n3c(=O)c4c(nc3c2C)CCCC4)cc1	i	i	10µM	?	i	i
COCCNc1nc(C)nc2c1nc(-c1ccccc1)n2CCCN1CCCCC1C (configuration not stated)	i	i	25.1µM	?	nt	nt
Cc1cc(=O)oc2cc3c(cc12)OCCO3	i	i	25µM	i	i	i
O=C(COc1ccc(S(=O)(=O)NC2CCCCC2)cc1)NCc1ccccn1	i	i	i	i	i	i
Cn1c(SCC(=O)N2CCc3ccccc32)nnc1C1CC1	i	i	25µM	i	i	i
C[C@]12C=CC(=O)C=C1CC[C@@H]1[C@H]3C[C@@H](O)[C@](O)(C(=O)CO)[C@]3(C)C[C@H](O)[C@]12F	nt	nt	nt	i	i	nt
CC(=O)C1=C(C)NC(SCC(=O)c2ccc(F)cc2)=C(C#N)C1c1ccco1 (configuration not stated)	20µM	i	i	?	i	nt
O=c1nc2n(c3c1oc1ccccc13)Cc1ccccc1-2	i	i	4µM	?	i	i
COC(=O)C/C=C\[C@@H](C)[C@@H](/C=N\OC[C@@H](C)[C@H](OCc1ccccc1)C(C)C)NS(=O)(=O)c1ccc(C)cc1	i[11.4 µM]	i[11.5 µM]	i[11.4 µM]	i[11.4 µM]	i[11.4 µM]	nt
C=CCn1cnc2c(c1=O)c1nc3ccccc3nc1n2/N=C/c1cc(OC)c(OC)c(OC)c1	i	i	i	i	i	i
CCOc1ccc2c(O)csc2c1	i	i	25.1µM	?	i	nt
CC(=O)c1cc2c(cc1NC(=O)CSc1nnc(C)s1)OCO2	i	i	3.2µM	?	i	i
O=C1c2ccccc2C(=O)N1c1nc2nccc(-c3ccccc3)n2n1	i	i	i	i	i	i
CS(=O)(=O)N1CCN(C(=O)c2cc(-c3cccs3)nc3ccccc23)CC1	i	i	25µM	32µM	i	nt
CC[N+](CC)(CC)CC[C@](O)(c1ccccc1)C1CCCCC1	i	i	i	i	i	nt
Cc1ccc(CNC(=O)[C@@H]2C[C@H]2[C@@H](NP(=O)(c2ccccc2)c2ccccc2)c2ccccc2)o1	nt	i	i	i	nt	nt
CC1=CC(=O)C2=C(C)CC[C@@H]3[C@@H](OC(=O)[C@H]3C)[C@H]12	i	i	i	i	i	nt

Bioassay records: PubChem, National Center for Advancing Translational Sciences (NCATS)
